Compound activity (PubChem BioAssay)
PLAP act = PLAP enzyme activators, biochemical, luminescence, HTS | activation fold at 20 µM | purified PLAP enzyme, luminescent substrate read-out; stronger effect = higher value | Alkaline phosphatase, placental type (Homo sapiens), P05187 | 1.2% of 96,000 active | AID 696, 2007; in the data active means activation fold above about 2
Cav3 T inh = Cav3.2 calcium influx blockers – cell-based, Fluo-4 calcium fluorescence, FDSS, MLSMR library, primary screen; Voltage-dependent T-type calcium channel subunit alpha-1H (Homo sapiens), O95180; AID 449739, 2010; Cav3.2-expressing cells; stronger effect = lower value; B-score at 10 µM; 4% of 100,000 active;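 active means single-dose well whose peak fluorescence ratio is a statistical outlier from its plate by either plate-standardised score or position-corrected B-score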
PostGolgi ctrl = growth inhibition of yeast control strain, primary screen, counter-screen for post-Golgi transport modulator project; efflux-deficient yeast background strain, growth absorbance A615, 16 h; inhibition, % at 10 µM; 5% of 98,000 active; AID 738, 2007
DAT uptake mod = changed hDAT dopamine uptake under cocaine IC80, either direction, primary screen, cocaine antagonist project, cell-based, LLC-PK1 hDAT, [14C]-dopamine uptake, MLSMR | Sodium-dependent dopamine transporter (Homo sapiens), Q01959 | LLC-PK1 hDAT cells, [14C]-dopamine uptake with cocaine IC80; actives deviate in either direction | B-score at 10 µM | 1.3% of 110,000 active;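 active means Z score or B-score, a plate-position-corrected score, falls beyond the plate's 99.7% confidence bounds, in either direction; inactive means both scores lie inside the 99.7% bounds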
Target sequence (Q01959 whole entry, looked up): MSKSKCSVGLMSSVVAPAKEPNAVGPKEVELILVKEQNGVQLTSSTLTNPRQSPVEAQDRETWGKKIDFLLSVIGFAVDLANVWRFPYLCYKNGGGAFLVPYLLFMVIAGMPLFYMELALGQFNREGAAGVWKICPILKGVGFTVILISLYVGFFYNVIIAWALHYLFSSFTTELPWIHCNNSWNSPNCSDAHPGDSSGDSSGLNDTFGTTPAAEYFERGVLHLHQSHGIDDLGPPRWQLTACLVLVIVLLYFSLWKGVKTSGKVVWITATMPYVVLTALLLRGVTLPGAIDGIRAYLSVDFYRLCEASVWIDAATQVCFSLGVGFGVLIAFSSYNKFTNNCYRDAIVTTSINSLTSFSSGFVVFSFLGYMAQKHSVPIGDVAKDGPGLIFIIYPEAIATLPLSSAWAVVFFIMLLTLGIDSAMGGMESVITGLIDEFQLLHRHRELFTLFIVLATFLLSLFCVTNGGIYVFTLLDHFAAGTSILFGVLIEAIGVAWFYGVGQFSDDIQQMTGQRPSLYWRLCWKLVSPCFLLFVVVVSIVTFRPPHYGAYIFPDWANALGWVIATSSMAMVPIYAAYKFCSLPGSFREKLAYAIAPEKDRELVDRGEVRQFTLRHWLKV
D1 mod = D1 CRE-luciferase signal change, two-sided – cell-based, HEK293 D1, dopamine EC30, D1 allosteric modulator project, primary screen; D(1A) dopamine receptor (Homo sapiens), P21728; dopamine EC30 potentiation; actives deviate in either direction; B-score at 10 µM; 5.9% of 58,000 active;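 active means luminescence count or its row- and column-corrected plate score outside the 99.7% band of the plate's sample wells, on either side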
PostGolgi yeast = phenotypic screen on post-Golgi transport, primary screen; inhibition, % at 10 µM; 0.9% of 98,000 active; post-Golgi transport phenotypic cell assay; AID 739, 2007;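 further: yeast cells grown in 1536-well plates; yeast grown about 18 h at 30C before absorbance read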
Hits are given with their value. Compounds with a hit are over-represented: about 12% of the library has one in this group of screens. Unless noted, no stated cut-off is given here; in the data, active means inhibition above about 30%; inactive means the rest.

Results for CC(=O)Nc1nc(C)nc(-c2ccccc2)c1C(C)=O ?
PLAP act: inactive; Cav3 T inh: inactive; PostGolgi ctrl: inactive; DAT uptake mod: inactive; D1 mod: inactive; PostGolgi yeast: inactive

What do the screens show for `CCOc1ccc(Oc2cc(NC(=O)c3ccco3)cc([N+](=O)[O-])c2)cc1`?
PLAP act: inactive; PostGolgi ctrl: 44; PostGolgi yeast: inactive

Results for Cc1ccc(NC(=O)N(CCCN2CCOCC2)Cc2cccnc2)cc1C ?
PLAP act: inactive; Cav3 T inh: inactive; PostGolgi ctrl: inactive; DAT uptake mod: inactive; PostGolgi yeast: inactive

What do the screens show for `C=CCOc1ccc(C2/C(=C(\O)c3ccc(F)cc3)C(=O)C(=O)N2CCCN(C)C)cc1` (stereo not drawn)?
PLAP act: inactive; Cav3 T inh: inactive; PostGolgi ctrl: inactive; DAT uptake mod: inactive; D1 mod: inactive; PostGolgi yeast: inactive

How did Cc1cccc(-n2nnc(C(=O)NC3CCCc4ccccc43)c2N)c1 (stereo not drawn) do in these assays?
PLAP act: inactive; Cav3 T inh: -6.65; PostGolgi ctrl: inactive; DAT uptake mod: inactive; D1 mod: inactive; PostGolgi yeast: inactive

What do the screens show for `CCC(=O)Nc1nonc1-c1nc2ccccc2n1CCC(C)C`?
PLAP act: inactive; Cav3 T inh: inactive; PostGolgi ctrl: 35.7; DAT uptake mod: inactive; D1 mod: inactive; PostGolgi yeast: inactive

How did Cc1c(NC(=O)CC(=O)Nc2c(C)n(C)n(-c3ccccc3)c2=O)c(=O)n(-c2ccccc2)n1C do in these assays?
PLAP act: inactive; Cav3 T inh: inactive; PostGolgi ctrl: inactive; DAT uptake mod: inactive; PostGolgi yeast: inactive

What do the screens show for `COc1ccc(-n2c(Cc3cccn3C)nnc2SCC(=O)Nc2ccccc2F)cc1`?
PLAP act: inactive; Cav3 T inh: -4.4; PostGolgi ctrl: inactive; DAT uptake mod: inactive; D1 mod: inactive; PostGolgi yeast: inactive

Results for COc1cccc(OC)c1C(=O)N1CCN=C1SCc1cccnc1 ?
PLAP act: inactive; Cav3 T inh: inactive; PostGolgi ctrl: inactive; DAT uptake mod: inactive; D1 mod: inactive; PostGolgi yeast: inactive

What do the screens show for `Cc1c(Br)c([N+](=O)[O-])nn1CC(=O)NCc1cccnc1`?
PLAP act: inactive; Cav3 T inh: inactive; PostGolgi ctrl: inactive; DAT uptake mod: inactive; PostGolgi yeast: inactive

What do the screens show for `O=C(c1ccc(NS(=O)(=O)c2cccc3cccnc23)cc1)N1CCOCC1`?
Cav3 T inh: inactive; DAT uptake mod: inactive; D1 mod: inactive

What do the screens show for `CCCC(=O)Nc1nn(CCC)c2nc3ccccc3cc12`?
PLAP act: inactive; Cav3 T inh: inactive; PostGolgi ctrl: inactive; DAT uptake mod: 2.1; PostGolgi yeast: inactive

What do the screens show for `CC(C)(C)n1ncc2c(=O)n(CC(=O)Nc3ccc(Cl)cc3)cnc21`?
PLAP act: inactive; Cav3 T inh: -9.5; PostGolgi ctrl: inactive; DAT uptake mod: inactive; PostGolgi yeast: inactive

What do the screens show for `COc1cc(/C=C2\SC(=S)N(Nc3ncc(C(F)(F)F)cc3Cl)C2=O)ccc1O`?
PLAP act: inactive; Cav3 T inh: inactive; PostGolgi ctrl: inactive; DAT uptake mod: inactive; PostGolgi yeast: inactive

How did O=S(=O)(NCc1ccccc1)c1ccc(S(=O)(=O)N(Cc2ccccn2)C2CCCC2)cc1 do in these assays?
Cav3 T inh: -4.1; DAT uptake mod: inactive

How did CCCC(=O)O[C@@H]1C[C@@H](C)N(C(=O)c2ccccc2)c2ccc(C)cc21 do in these assays?
PLAP act: inactive; Cav3 T inh: -4.1; PostGolgi ctrl: inactive; DAT uptake mod: inactive; PostGolgi yeast: inactive

How did CCC(C)Nc1nc(-c2cccc(OC)c2O)nc2ccccc12 (stereo not drawn) do in these assays?
Cav3 T inh: inactive; PostGolgi ctrl: 72.5; DAT uptake mod: 3.66; PostGolgi yeast: inactive

What do the screens show for `Nc1ncnc(Nc2ccccc2C(F)(F)F)n1`?
PLAP act: inactive; PostGolgi ctrl: inactive; DAT uptake mod: inactive; D1 mod: inactive; PostGolgi yeast: inactive

How did O=c1oc2cc(Cl)ccc2n1CSc1nc2ccccc2s1 do in these assays?
PLAP act: inactive; Cav3 T inh: inactive; PostGolgi ctrl: 32; DAT uptake mod: inactive; PostGolgi yeast: inactive

What do the screens show for `O=C(CSc1ncn(-c2ccccc2)n1)Nc1nccs1`?
PLAP act: inactive; Cav3 T inh: inactive; PostGolgi ctrl: inactive; DAT uptake mod: inactive; PostGolgi yeast: inactive

What do the screens show for `CC(C)(C)n1ncc2c(=O)n(Cc3ccc(Cl)cc3Cl)cnc21`?
PLAP act: inactive; Cav3 T inh: inactive; PostGolgi ctrl: inactive; DAT uptake mod: inactive; D1 mod: inactive; PostGolgi yeast: inactive

Results for CS(=O)(=O)N(CC(=O)N1CCN(c2cccc(Cl)c2)CC1)c1cccc(F)c1 ?
PLAP act: inactive; Cav3 T inh: -6.3; PostGolgi ctrl: inactive; DAT uptake mod: inactive; D1 mod: inactive; PostGolgi yeast: inactive

How did Cc1ccc2nc(N3CCN(Cc4nnnn4C4CCCC4)CC3)c(C#N)cc2c1 do in these assays?
Cav3 T inh: inactive; DAT uptake mod: inactive

How did O=C(c1ccco1)N1CCN(C(=O)C2CCN(S(=O)(=O)Cc3ccccc3)CC2)CC1 do in these assays?
PLAP act: inactive; Cav3 T inh: inactive; PostGolgi ctrl: inactive; DAT uptake mod: inactive; D1 mod: inactive; PostGolgi yeast: inactive

Results for c1ccc(-c2ccc(-c3ccccn3)nn2)nc1 ?
PLAP act: inactive; PostGolgi ctrl: inactive; D1 mod: -8.7; PostGolgi yeast: inactive

How did CCOC(=O)C1CN(S(=O)(=O)c2cccc(C(F)(F)F)c2)c2cc(CC(=O)OC)ccc2O1 (stereo not drawn) do in these assays?
PLAP act: inactive; Cav3 T inh: inactive; PostGolgi ctrl: inactive; DAT uptake mod: inactive; PostGolgi yeast: inactive

Results for Cc1cc(C)c2cc(CN(Cc3ccco3)C(=O)NCc3ccccc3)c(=O)[nH]c2c1 ?
PLAP act: inactive; Cav3 T inh: -7.1; PostGolgi ctrl: inactive; DAT uptake mod: inactive; D1 mod: inactive; PostGolgi yeast: inactive

How did O=C(NCc1ccco1)C1CCN(c2nc3ccccc3n2Cc2ccccc2F)CC1 do in these assays?
PLAP act: inactive; Cav3 T inh: -7.1; PostGolgi ctrl: inactive; DAT uptake mod: inactive; PostGolgi yeast: inactive

Results for COc1cccc(N=Cc2c[nH][nH]c2=O)c1 ?
PLAP act: inactive; Cav3 T inh: inactive; PostGolgi ctrl: inactive; DAT uptake mod: -7.7; PostGolgi yeast: inactive

Results for COc1ccc(OC)c(N(CC(=O)Nc2cccnc2)S(=O)(=O)c2ccccc2)c1 ?
PLAP act: 2.2; Cav3 T inh: inactive; PostGolgi ctrl: inactive; DAT uptake mod: inactive; PostGolgi yeast: inactive
